# Measurements as given in PubChem BioAssay AID2071 (Sanford-Burnham Center for Chemical Genomics, 2009).
# Among all 280,000 compounds or so, about 1,700 (0.61%) were called active. This is one part of a sample in which actives are shown more often than they occur. No stated cut-off is given here; in the data, active means inhibition mostly above about 24% (no sharp cut-off); inactive means mostly below about 32%.
# Assay: NALP1 inflammasome inhibitors in reconstituted yeast, colorimetric, S. cerevisiae, triplicate retest (AID 2071)
# Settings: S. cerevisiae NALP1/ASC/caspase-1 growth, X-gal OD620, 72 h, stronger effect = higher value
structure (smiles),measurement,setting,value
COc1ccc(S(=O)(=O)Nc2ccc(S(=O)(=O)N3CCCCC3)cc2)cc1OC,inhibition,at 10 µM unless noted,22.8% (inactive)
CNS(=O)(=O)c1ccc(NC(=O)Nc2ccc3c(c2)OCO3)cc1,inhibition,at 10 µM unless noted,-4.3% (inactive)
COc1ccc(S(=O)(=O)Nc2ccc3c(c2)OCO3)cc1Cl,inhibition,at 10 µM unless noted,27.9% (active)
Cc1cc(N=Nc2ccc3ccccc3c2)ccc1O,inhibition,at 10 µM unless noted,1.2% (inactive)
CC[C@]1(c2ccccc2OC)C(=O)N(C(=O)OC)N1C(=O)OC,inhibition,at 10 µM unless noted,34.1% (inactive)
CCOC(=O)C1(Cc2ccccc2C)CCCN(C(=O)CN2C(=O)CSC2=O)C1 (configuration not stated),inhibition,at 10 µM unless noted,20% (inactive)
O=C(NC(=S)N1CCCCC1c1cccnc1)c1ccccc1 (configuration not stated),inhibition,at 10 µM unless noted,-18% (inactive)
CCCn1c(=N)n(CC(=O)c2ccc(Cl)c(Cl)c2)c2ccccc21,inhibition,at 10 µM unless noted,23.1% (inactive)
CCn1c(=N)n(CC(=O)c2cccc(OC)c2)c2ccccc21,inhibition,at 10 µM unless noted,31.5% (active)
COc1ccc2cc(C(=O)O)n(CC(=O)c3ccccc3)c2c1,inhibition,at 10 µM unless noted,14% (inactive)
Cc1ccccc1NC(=O)C1CCN(C(=O)NC2CCCCC2)CC1,inhibition,at 10 µM unless noted,40.8% (active)
Cc1cccc(NC(=O)C2CCN(C(=O)NC3CCCCC3)CC2)c1,inhibition,at 10 µM unless noted,3.7% (inactive)
O=C(Nc1cccc2c1CCCC2)C1CCN(C(=O)NC2CCCCC2)CC1,inhibition,at 10 µM unless noted,-14.2% (inactive)
O=S(=O)(Oc1ccccc1C(=S)N1CCOCC1)c1ccc(Cl)cc1,inhibition,at 10 µM unless noted,1.2% (inactive)
Cc1ccc(OCc2cc(C(=O)N(C)CCn3ccnc3C)no2)cc1C,inhibition,at 10 µM unless noted,5.1% (inactive)
O=C1CSC(=S)N1c1ccc(Cl)c(Cl)c1,inhibition,at 10 µM unless noted,44.2% (active)
Cc1cc(=O)cc(C)n1-c1ccc(Cl)c(Cl)c1,inhibition,at 10 µM unless noted,-5.9% (inactive)
CCOc1cccc(/C=N/N2C(=O)CSC2=S)c1O,inhibition,at 10 µM unless noted,-14.2% (inactive)
COc1ccc(CCN=C2SCC(=O)N2C)cc1OC,inhibition,at 10 µM unless noted,2.2% (inactive)
COc1ccc(N2C(=O)CNC2=S)cc1,inhibition,at 10 µM unless noted,-21.9% (inactive)
CC(C)N1C(=S)SC(C)(C)C1n1oc(=O)n(-c2ccc(Cl)c(Cl)c2)c1=O (configuration not stated),inhibition,at 10 µM unless noted,0.9% (inactive)
COc1cccc(C2SCC(=O)N2c2cccc(C)c2)c1OC (configuration not stated),inhibition,at 10 µM unless noted,9.2% (inactive)
COc1cc(N2C(=O)CSC2=S)cc(OC)c1OC,inhibition,at 10 µM,52.7% (active)
same,inhibition,"triplicate retest, at 20 µM",57.6%
O=C1CSC(=S)N1c1ccc(O)cc1,inhibition,at 10 µM,76.7% (active)
same,inhibition,"triplicate retest, at 20 µM",95.9%
Cc1cccc(Nc2nc(-c3ccccc3)cs2)n1,inhibition,at 10 µM unless noted,19.1% (inactive)
CCOc1ccccc1NC(=S)N1CCN(c2cccc(C)c2C)CC1,inhibition,at 10 µM unless noted,4.9% (inactive)
CC(C)c1ccc2oc(=O)cc(CN3CCN(Cc4ccccc4)CC3)c2c1,inhibition,at 10 µM unless noted,8.7% (inactive)
Cc1cc(Cl)nc(NC(=O)Nc2cccc(Cl)c2)n1,inhibition,at 10 µM unless noted,22.5% (inactive)
O=c1c(-c2cccc(Cl)c2)c[nH]n1-c1ccccc1,inhibition,at 10 µM unless noted,17% (inactive)
CCCn1c(C(C)Nc2nc(-c3ccc(C)cc3)cs2)nc2cc(Cl)c(N3CCCCC3)cc21 (configuration not stated),inhibition,at 10 µM unless noted,14.5% (inactive)
O=C(CSCc1ccccc1)Nc1ccccc1,inhibition,at 10 µM unless noted,8.9% (inactive)
Cn1c(CC(=O)Nc2ccccc2)nnc1SCC(=O)c1ccccc1,inhibition,at 10 µM unless noted,9.9% (inactive)
Cn1c(CSCC(=O)Nc2ccccc2)nnc1SCc1ccccc1,inhibition,at 10 µM unless noted,38.6% (active)
CCOC(=O)Nc1ccc2c(c1)N(C(=O)CCCl)c1ccccc1[S@]2=O,inhibition,at 10 µM unless noted,8.9% (inactive)
O=C(CCCN1C(=O)/C(=C/c2cccs2)SC1=S)Nc1ccc(O)cc1,inhibition,at 10 µM unless noted,5% (inactive)
Cc1cccc(C)c1NC(=O)C(c1ccccc1)N1CC(=O)Nc2ccccc21 (configuration not stated),inhibition,at 10 µM unless noted,19.2% (inactive)
Cc1cccc(C)c1NC(=O)C(Cl)C(=O)c1ccccc1 (configuration not stated),inhibition,at 10 µM,50.4% (active)
same,inhibition,"triplicate retest, at 20 µM",80.1%
Cc1cccc(C)c1NC(=O)N1CC(C)OC(C)C1 (configuration not stated),inhibition,at 10 µM unless noted,5.2% (inactive)
CCc1ccc(NC(=O)COC(=O)c2cccs2)cc1,inhibition,at 10 µM unless noted,8.1% (inactive)
Cn1c(CCN2CCCCCC2)nc2cc(NC(=O)Nc3ccccc3)ccc21,inhibition,at 10 µM unless noted,19.6% (inactive)
Cc1nc2cc(NCc3cccs3)ccc2n1C,inhibition,at 10 µM unless noted,1.9% (inactive)
Cc1nc2cc(NC(=O)NC3CC3)ccc2n1C,inhibition,at 10 µM unless noted,29.1% (active)
CCCOC1CCCN(C(=O)c2cc(COc3cncc(Cl)c3)on2)C1 (configuration not stated),inhibition,at 10 µM unless noted,-85.7% (inactive)
Cc1ccc(C)c(N2CCN(C(=O)CCCCCn3c(=S)[nH]c4ccc(N5CCOCC5)cc4c3=O)CC2)c1,inhibition,at 10 µM unless noted,-12.8% (inactive)
CCOc1ccc(NC(=O)CCCCCN2C(=O)[C@@H]3Cc4ccccc4CN3C2=O)cc1,inhibition,at 10 µM unless noted,12.6% (inactive)
Cc1ccc(Cn2c(C)c3cnn(CC(=O)NCc4ccccn4)c(=O)c3c2C)cc1,inhibition,at 10 µM unless noted,-2.5% (inactive)
CNC(=O)/C(C#N)=C/c1c(F)cccc1Cl,inhibition,at 10 µM unless noted,46.8% (active)
N#C/C(=C\c1ccccc1C(F)(F)F)C(=O)Nc1ccccc1F,inhibition,at 10 µM unless noted,40.5% (inactive)
Cc1[nH]c2ccccc2c1/C=C(/C#N)C(=O)NC(C)C,inhibition,at 10 µM unless noted,0.1% (inactive)
O=C(Nc1cccc2cccnc12)c1cccc(Cl)c1,inhibition,at 10 µM unless noted,0.8% (inactive)
N#Cc1ccc(C(=O)Nc2cccc3cccnc23)c(F)c1,inhibition,at 10 µM unless noted,40% (active)
O=C(Nc1cccc2cccnc12)c1cccc(N2C(=O)CCC2=O)c1,inhibition,at 10 µM unless noted,15.2% (inactive)
O=Cc1c(Nc2ccccc2Cl)nc2ccccn2c1=O,inhibition,at 10 µM unless noted,13.8% (inactive)
Cc1ccc(CCn2c3c(c4ccccc42)CN(C)CC3)cn1,inhibition,at 10 µM unless noted,39.6% (active)
COc1cc(Br)c(-c2sc(Nc3ccccc3)n[n+]2-c2ccccc2)cc1OC,inhibition,at 10 µM unless noted,-1.9% (inactive)
Cc1ccccc1Nc1nc(-c2cccnc2)cs1,inhibition,at 10 µM unless noted,16.4% (inactive)
COc1nnc(-c2ccc(C)c(S(=O)(=O)N(C)C)c2)c2ccccc12,inhibition,at 10 µM unless noted,17.5% (inactive)
Cc1ccc(Nc2nnc(SCC(=O)c3cc4ccccc4o3)s2)cc1C,inhibition,at 10 µM unless noted,5% (inactive)
CCc1ccc(Nc2nnc(SCC(=O)c3ccc4c(c3)NC(=O)CO4)s2)cc1,inhibition,at 10 µM unless noted,39.5% (active)
CCCc1nc2ccccc2c(C(=O)OCC(=O)c2ccc3c(c2)NC(=O)CO3)c1CC,inhibition,at 10 µM unless noted,-1.4% (inactive)
COc1ccc(C(=O)/C=C/c2cccnc2)c(OC)c1,inhibition,at 10 µM unless noted,-90.5% (inactive)
COc1ccc(O)c(/C=N/N=C/c2cccc([N+](=O)[O-])c2)c1,inhibition,at 10 µM unless noted,14.9% (inactive)
Cc1ccc(O)c(CNc2nc3ccccc3[nH]2)c1,inhibition,at 10 µM unless noted,10.8% (inactive)
COCC1CCN(C(=O)C2CCC(=O)N(Cc3cccc(C(F)(F)F)c3)C2)CC1 (configuration not stated),inhibition,at 10 µM unless noted,2.8% (inactive)
COc1ccc(Cl)cc1NC(=O)CN1CCN(C(=O)N2CCOCC2)CC1,inhibition,at 10 µM unless noted,5.1% (inactive)
Clc1cccc(CN2COc3c(cc(Cl)c4cccnc34)C2)c1,inhibition,at 10 µM unless noted,125% (active)
Nc1c(C(=O)NCc2ccccc2)nnn1Cc1cccc(Cl)c1,inhibition,at 10 µM unless noted,7% (inactive)
CC(C)CC(=O)N1CCN(Cc2cccc(Cl)c2)CC1,inhibition,at 10 µM unless noted,10.5% (inactive)
CCC(NC(=O)c1cc(COc2ccc(F)c(F)c2)on1)c1ccncc1 (configuration not stated),inhibition,at 10 µM unless noted,0.6% (inactive)
Cc1ccc(NS(=O)(=O)c2ccc(-c3coc(C)n3)cc2)c(C)c1,inhibition,at 10 µM unless noted,3.2% (inactive)
COC(=O)/C=C\C(=O)Nc1cccc([N+](=O)[O-])c1,inhibition,at 10 µM,108% (active)
same,inhibition,"triplicate retest, at 20 µM",116%
COc1cccc(CNC(=O)CCCC(=O)Nc2cccc([N+](=O)[O-])c2)c1,inhibition,at 10 µM unless noted,-4.2% (inactive)
O=C(CSCC(=O)Nc1cccc([N+](=O)[O-])c1)Nc1ccccc1,inhibition,at 10 µM unless noted,27.6% (inactive)
O=S1(=O)CCOC[C@H](CC2CCCCC2)N1Cc1ccc(F)cc1,inhibition,at 10 µM unless noted,22.6% (inactive)
C/C(=N\NC(=O)C1(C)CC1(Br)Br)c1ccc(C)cc1C (configuration not stated),inhibition,at 10 µM unless noted,-0.3% (inactive)
CCC(=O)c1ccc(OCC(O)CN2CC(C)OC(C)C2)cc1 (configuration not stated),inhibition,at 10 µM unless noted,0.7% (inactive)
O=C(COc1ccc(Cl)cc1)N1CCN(c2cccc(C(F)(F)F)c2)CC1,inhibition,at 10 µM unless noted,-4.3% (inactive)
CCC(=O)c1ccc(OCC(O)CN2CCN(c3cccc(C(F)(F)F)c3)CC2)cc1 (configuration not stated),inhibition,at 10 µM,52.2% (active)
same,inhibition,"triplicate retest, at 20 µM",65.2%
COc1ccc(S(=O)(=O)N2CCOC2CNC(=O)C(=O)NCc2ccncc2)cc1C (configuration not stated),inhibition,at 10 µM unless noted,0.1% (inactive)
CCC(=O)c1cn(CCOc2ccccc2OC)c2ccccc12,inhibition,at 10 µM unless noted,14.8% (inactive)
Cc1csc(=NC(=O)c2ccccc2)n1CCO,inhibition,at 10 µM unless noted,2.4% (inactive)
OCCn1c(-c2ccccc2)csc1=Nc1ccccc1,inhibition,at 10 µM unless noted,50.3% (active)
Cc1csc(=Nc2ccccc2)n1CCO,inhibition,at 10 µM unless noted,26.1% (inactive)
O=C(NCCCN1CCOCC1)c1cc(-c2ccccc2F)no1,inhibition,at 10 µM unless noted,20.9% (inactive)
C[N+](C)(C)CCNC(=O)c1cc[n+](Cc2ccccc2)c(/C=N/O)c1,inhibition,at 10 µM unless noted,6.7% (inactive)
O=C(NC1CCCC1)c1cc(-c2ccccc2)on1,inhibition,at 10 µM unless noted,15.4% (inactive)
CC(=O)C(C)n1cnc2scc(-c3ccc(C)cc3)c2c1=O (configuration not stated),inhibition,at 10 µM unless noted,-5% (inactive)
C/C(=N\NC(=O)COc1ccc(C)cc1[N+](=O)[O-])c1ccc2c(c1)OCCO2,inhibition,at 10 µM unless noted,12% (inactive)
CCOc1ccc(NS(=O)(=O)c2ccc(OCC(=O)NCCCOC)cc2)cc1,inhibition,at 10 µM unless noted,-2.5% (inactive)
COCCCNC(=O)COc1cc(C)c(Cl)c(C)c1,inhibition,at 10 µM unless noted,33.8% (active)
COCCNC(=O)COc1ccccc1C,inhibition,at 10 µM unless noted,6.3% (inactive)
CCSc1nsc(NC(=O)Nc2ccccc2OC)n1,inhibition,at 10 µM unless noted,18.6% (inactive)
COc1ccc(C(CCNCc2ccccc2F)c2ccc(F)cc2)cc1 (configuration not stated),inhibition,at 10 µM,46.5% (active)
same,inhibition,"triplicate retest, at 20 µM",74.4%
COc1ccc(CC(=O)NC(C)CCc2ccccc2)cc1 (configuration not stated),inhibition,at 10 µM unless noted,7.9% (inactive)
COc1cccc(CNCCc2c[nH]c3ccccc23)c1OCc1ccccc1F,inhibition,at 10 µM unless noted,-3.7% (inactive)
CCCCNC(=O)C1CCC(=O)N1CCc1ccccc1 (configuration not stated),inhibition,at 10 µM unless noted,-0.8% (inactive)
CCCCNC(=O)C1CCCNC1=O (configuration not stated),inhibition,at 10 µM unless noted,42.8% (active)
CCCOc1ccc(NC(=O)C2CCCNC2=O)cc1 (configuration not stated),inhibition,at 10 µM unless noted,7.4% (inactive)
O=[N+]([O-])c1ccc(NC(=S)N2CCN(c3ccccn3)CC2)cc1,inhibition,at 10 µM unless noted,9.2% (inactive)
CC(=O)N1c2ccc(S(=O)(=O)N3CCCC(C(=O)NCc4ccc(Cl)cc4)C3)cc2CC1C (configuration not stated),inhibition,at 10 µM unless noted,-3.9% (inactive)
COc1ccccc1NC(=O)C1CCN(C(=O)c2ccc(C(C)(C)C)cc2)CC1,inhibition,at 10 µM unless noted,3.2% (inactive)
